Some test systems named below: EKVX NSCLC; SN12C renal; UO-31 renal; TK-10 renal; ACHN renal; A498 renal; CCRF-CEM leukemia; MOLT-4 leukemia; SR leukemia; RPMI-8226 leukemia; OVCAR-8 ovarian; OVCAR-5 ovarian; OVCAR-4 ovarian; SK-OV-3 ovarian; OVCAR-3 ovarian; NCI/ADR-RES ovarian; CAKI-1 renal; IGROV1 ovarian; HS 578T breast.
What all share (assay): NCI-60 one-dose screen, 48 h (100 = growth as untreated, 0 = no growth, -100 = all killed)
Common to all, as to settings: 10 µM unless noted

The panel holds about 83,000 compounds, 20% with a hit somewhere; the sample as a whole holds those more often.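 Growth was measured after 48 h exposure to one concentration of compound in 96-well plates. Values under 10 count as active.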 A number with no mark means an inactive call. The source made the active and inactive calls.

For `Cc1cc2c(cc1C)[n+](Cc1ccc3ccccc3c1)cn2Cc1ccc2ccccc2c1`, the growth in the assay on EKVX NSCLC is -64.3% (active); in the assay with SN12C renal it was -87.2% (active); in the assay on UO-31 renal, -57.1% (active); in the assay with TK-10 renal it was -87.7% (active); with ACHN renal, -63.9% (active); in the assay on A498 renal, -68% (active). Besides, the growth was -35.1% (active) in the assay on CCRF-CEM leukemia; -64.1% (active) with MOLT-4 leukemia; -50.6% (active) in the assay on SR leukemia; -49.6% (active) in the assay with RPMI-8226 leukemia; -79% (active) in the assay with OVCAR-8 ovarian; -87.1% (active) in the assay on OVCAR-5 ovarian. Moreover, the growth in the assay on OVCAR-4 ovarian is -76% (active); in the assay with SK-OV-3 ovarian, -27% (active); in the assay on OVCAR-3 ovarian it was -94.2% (active); in the assay with NCI/ADR-RES ovarian, 80.7%.
As to `COc1cc(NC(C)CCCN)c2nc(C)ccc2c1Oc1ccc(F)cc1` (stereo unspecified), the growth is 75.1% in the assay on EKVX NSCLC; 69.9% in the assay on SN12C renal; 45.4% in the assay with UO-31 renal; 84.6% in the assay with ACHN renal; 75.9% with CAKI-1 renal; 60.4% in the assay with A498 renal. In addition, the growth is 78.2% with CCRF-CEM leukemia; 63.1% in the assay with MOLT-4 leukemia; 60.9% with SR leukemia; 70.3% in the assay with RPMI-8226 leukemia; 77.4% in the assay on OVCAR-8 ovarian; 83.4% with OVCAR-5 ovarian. Further, the growth was 62.6% with OVCAR-4 ovarian; 105% in the assay with SK-OV-3 ovarian; 56.2% with IGROV1 ovarian; 71.3% in the assay with OVCAR-3 ovarian; 49.7% in the assay with HS 578T breast; 77.6% in the assay on NCI/ADR-RES ovarian.
On to `c1ccc(-c2n(Cc3ccc4ccccc4c3)cc[n+]2Cc2ccc3ccccc3c2)cc1`, for which the growth was 3.5% (active) in the assay with EKVX NSCLC; -34.7% (active) with SN12C renal; -16.6% (active) in the assay with UO-31 renal; -69.8% (active) in the assay with TK-10 renal; -20.5% (active) in the assay on A498 renal; 6.85% (active) in the assay on CCRF-CEM leukemia. The growth was -24.9% (active) in the assay with MOLT-4 leukemia; -42.2% (active) in the assay with SR leukemia; -37% (active) in the assay on RPMI-8226 leukemia; -72.4% (active) with OVCAR-8 ovarian; -35.9% (active) in the assay on OVCAR-5 ovarian; -28.1% (active) in the assay on OVCAR-4 ovarian. The growth with SK-OV-3 ovarian is -6.1% (active); with IGROV1 ovarian it was -67.8% (active); in the assay with OVCAR-3 ovarian it was -89.8% (active); in the assay on NCI/ADR-RES ovarian, 82.2%.
Regarding `Cc1sc2nc(N3CCCCC3)[nH]c(=O)c2c1C`, the growth was 94.3% with EKVX NSCLC; 99.2% with SN12C renal; 96% with UO-31 renal; 106% in the assay on TK-10 renal; 103% in the assay with ACHN renal; 95% in the assay with A498 renal. Besides, the growth in the assay on CCRF-CEM leukemia was 93.7%; with MOLT-4 leukemia, 88.8%; with SR leukemia it was 97%; in the assay on RPMI-8226 leukemia it was 106%; with OVCAR-8 ovarian, 96.5%; in the assay with OVCAR-5 ovarian, 108%. The growth in the assay on OVCAR-4 ovarian was 100%; in the assay with SK-OV-3 ovarian, 92.3%; in the assay with IGROV1 ovarian, 107%; in the assay on OVCAR-3 ovarian it was 113%; in the assay on NCI/ADR-RES ovarian, 96.5%.
`CC(=O)N1N=C(c2ccc3c(c2)OCO3)CC1c1c(C)nn(-c2ccccc2)c1N(C)Cc1ccccc1` (stereo unspecified): the growth with EKVX NSCLC is 72.9%; in the assay with SN12C renal, 72.9%; in the assay on UO-31 renal, 51.9%; in the assay with TK-10 renal it was 80.9%; with ACHN renal, 81.3%; with A498 renal, 67.4%. Also, the growth in the assay on CCRF-CEM leukemia was 69.5%; in the assay with MOLT-4 leukemia, 41.9%; in the assay with SR leukemia, 67%; in the assay with RPMI-8226 leukemia it was 58.8%; in the assay with OVCAR-8 ovarian, 76.7%; in the assay with OVCAR-4 ovarian it was 66.3%. Besides, the growth is 84.2% in the assay with SK-OV-3 ovarian, 51.5% with IGROV1 ovarian, 79.4% in the assay on OVCAR-3 ovarian and 63% with NCI/ADR-RES ovarian.
Regarding `COc1cc(/C=C/c2cc(/C=C/c3ccc(O)c(OC)c3)n(C(=O)c3ccc(Cl)cc3)n2)ccc1O`, the growth was 13.6% with SN12C renal; 0.559% (active) with UO-31 renal; 11.5% in the assay on ACHN renal; 17.9% in the assay on CAKI-1 renal; 7.49% (active) in the assay with A498 renal; 0.628% (active) with CCRF-CEM leukemia. Moreover, the growth with MOLT-4 leukemia is 5.8% (active); in the assay with SR leukemia, 3.07% (active); in the assay on RPMI-8226 leukemia, -16.1% (active); with OVCAR-8 ovarian, 29.1%; with OVCAR-5 ovarian, 79.9%; with OVCAR-4 ovarian it was 36.5%. Further, the growth is 34% in the assay with IGROV1 ovarian, 7.65% (active) in the assay on OVCAR-3 ovarian and 10.1% with HS 578T breast.
For the molecule `COc1ccc(-c2cc(-c3cccnc3)nc(S(=O)(=O)CC(=O)Nc3ccc(C)cc3)c2C#N)cc1OC`, the growth in the assay with SN12C renal was 97.2%; in the assay with UO-31 renal, 59.8%; with ACHN renal, 98.3%; in the assay with CAKI-1 renal, 91.2%; in the assay on A498 renal it was 57.3%; with CCRF-CEM leukemia, 100%. In addition, the growth in the assay on MOLT-4 leukemia was 75.2%; in the assay with SR leukemia it was 77.4%; in the assay with RPMI-8226 leukemia, 79.8%; in the assay on OVCAR-8 ovarian, 91.6%; in the assay with OVCAR-5 ovarian, 120%; in the assay on OVCAR-4 ovarian, 90.3%. Further, the growth in the assay with IGROV1 ovarian was 107%; with OVCAR-3 ovarian it was 95.4%; in the assay on HS 578T breast it was 81.9%; with NCI/ADR-RES ovarian, 86.8%.
With `COc1cc(C2=NN(C=O)C(c3cccc(Nc4ccnc5cc(Cl)ccc45)c3)C2)cc(OC)c1OC` (stereo unspecified), the growth was 79.3% in the assay with EKVX NSCLC; 77.2% in the assay on SN12C renal; 68.7% in the assay on UO-31 renal; 86.2% with ACHN renal; 62.5% in the assay on A498 renal; 53.9% in the assay on CCRF-CEM leukemia. Moreover, the growth with MOLT-4 leukemia was 27.9%; in the assay on SR leukemia it was 9.32% (active); with RPMI-8226 leukemia, 53.7%; in the assay on OVCAR-8 ovarian it was 70%; in the assay with OVCAR-5 ovarian, 94.2%; in the assay on OVCAR-4 ovarian it was 69.3%. Also, the growth is 80.5% in the assay with SK-OV-3 ovarian, 102% with IGROV1 ovarian, 85.2% with OVCAR-3 ovarian and 65.5% in the assay with NCI/ADR-RES ovarian.
Consider `CCCCCCCCN(CCO)CCCCCCCC`, for which the growth in the assay with SN12C renal is 104%; in the assay with TK-10 renal it was 109%; in the assay with ACHN renal, 96.6%; in the assay with CAKI-1 renal, 109%; in the assay with A498 renal, 111%; with CCRF-CEM leukemia, 99.4%. Besides, the growth in the assay on MOLT-4 leukemia was 90.7%; in the assay with SR leukemia, 96.7%; in the assay on RPMI-8226 leukemia, 121%; in the assay with OVCAR-8 ovarian it was 101%; in the assay with OVCAR-4 ovarian, 93.8%; with SK-OV-3 ovarian, 103%. For the same molecule, the growth in the assay on IGROV1 ovarian is 105%; in the assay on OVCAR-3 ovarian, 109%; in the assay on HS 578T breast, 117%; in the assay with NCI/ADR-RES ovarian, 105%.

The values are drawn from PubChem BioAssay (NCI).
